Screens deposited in PubChem by several laboratories.
Cardio protect – cardioprotection against H2O2-induced cell death, primary screen, uHTS, H9c2 cells, ATPLite luminescence | 360,000 tested, 0.63% active | protection from H2O2 cell death, % at 20 µM | H9c2 cardiomyocytes, H2O2 injury protection, 2 h | AID 588492, 2011;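 active = compounds giving at least 50% protection of heart cells from peroxide-induced death in the single-dose screen, raw or plate-pattern-corrected value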;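 note: 0% = DMSO wells with peroxide and 100% = DMSO wells without peroxide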
PfG6PD inh – PfG6PD enzyme inhibitors, primary screen, biochemical, fluorescence intensity, uHTS; glucose-6-phosphate dehydrogenase-6-phosphogluconolactonase (Plasmodium falciparum 3D7); PfGluPho enzyme, NADPH resazurin-diaphorase fluorescence; inhibition, % at 20 µM; 350,000 tested, 0.78% active;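 active = inhibition reaching at least a set limit at 20 µM in the primary screen, cut at about 59% in these data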;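 note: 0% = DMSO wells with substrate and 100% = DMSO wells lacking glucose-6-phosphate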
PfM18AAP inh – PfM18AAP inhibitors, malaria aminopeptidase, primary screen, biochemical, QFRET, recombinant enzyme; M18 aspartyl aminopeptidase (Plasmodium falciparum 3D7); H-Glu-NHMec fluorogenic cleavage; inhibition, % at 7.35 µM; 290,000 tested, 1.2% active; AID 1822, 2009;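 active = inhibition above the campaign mean inhibition over all tested compounds plus 3 SD, cut at about 28% in these data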;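 note: 0% = plate median of test compound wells and 100% = 2 mM ZnCl2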
PHOSPHO1 block – PubChem AID 1565; recombinant PHOSPHO1, absorbance phosphatase assay; inhibition, % at 13.3 µM; 290,000 tested, 1.1% active; in the data active = inhibition above about 60%
Target sequence (Q8TCT1 whole entry, looked up): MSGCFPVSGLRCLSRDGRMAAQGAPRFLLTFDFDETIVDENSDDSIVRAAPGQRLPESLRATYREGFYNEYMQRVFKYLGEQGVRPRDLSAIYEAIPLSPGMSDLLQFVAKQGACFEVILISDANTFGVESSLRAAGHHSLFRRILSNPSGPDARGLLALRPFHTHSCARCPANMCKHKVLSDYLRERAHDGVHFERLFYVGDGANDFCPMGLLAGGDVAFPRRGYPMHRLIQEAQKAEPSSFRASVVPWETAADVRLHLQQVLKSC
ALR inh – inhibitors of human ALR sulfhydryl oxidase, primary screen, biochemical, H2O2 detection, HRP-luminol luminescence, single point; purified ALR, DTT oxidation; AID 485317, 2010; 290,000 tested, 3.8% active; inhibition, % (no concentration beside the values);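 active = mean replicate inhibition above about 79%, with every replicate also reaching it, limit read from the data; inconclusive = only one of the two criteria met; inactive = mean below limit and not every replicate reaching it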
Target sequence (P55789 whole entry, looked up): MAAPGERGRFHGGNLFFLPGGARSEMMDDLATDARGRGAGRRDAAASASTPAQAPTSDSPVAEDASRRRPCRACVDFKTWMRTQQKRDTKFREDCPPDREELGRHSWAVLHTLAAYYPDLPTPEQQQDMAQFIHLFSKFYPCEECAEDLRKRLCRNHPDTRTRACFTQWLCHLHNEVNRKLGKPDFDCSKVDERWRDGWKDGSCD
An asterisk follows results filed as active. Hits are enriched below; roughly 5.6% of the tested compounds scored in any of these assays.

What do the screens show for `C=CCn1c(-c2cccn(Cc3ccc(Cl)cc3)c2=O)n[nH]c1=S`?
Cardio protect: -4.2; PfG6PD inh: 33.1; PfM18AAP inh: 7.2; PHOSPHO1 block: 99.1*; ALR inh: 12.6

What do the screens show for `O=C(NNS(=O)(=O)c1ccccc1F)c1ccccc1-n1cccc1`?
Cardio protect: 1.5; PfG6PD inh: -31.2; PfM18AAP inh: 0.6; PHOSPHO1 block: 19.2; ALR inh: 14.2

How did CCOC(=O)C1(C)C(=O)CC2c3nc4ccccc4cc3CN2C1=O (stereo not given) do in these assays?
Cardio protect: 5.4; PfG6PD inh: 11.3

What do the screens show for `COC(=O)[C@@]1(Cc2ccccc2)[C@H]2C(=O)N(Cc3ccccc3)C(=O)[C@H]2[C@H]2CN=C(SCc3ccc(C#N)cc3)N21`?
Cardio protect: 44.0; PfG6PD inh: 2.7

Results for O=c1c2ccccc2nc(/C=C/c2cccc([N+](=O)[O-])c2)n1CCO ?
Cardio protect: 2.8; PfG6PD inh: 6.8; PfM18AAP inh: -11.9; PHOSPHO1 block: -1.8; ALR inh: 0.7

What do the screens show for `COc1cc(/C=N/Nc2nc(=O)[nH]nc2C)cc(OC)c1O`?
Cardio protect: 2.3; PfG6PD inh: 9.4; PfM18AAP inh: 18.5; PHOSPHO1 block: -0.8; ALR inh: 93.2*

Results for CCOC(=O)Cc1csc(NC(=O)Nc2ccc(OC(F)(F)F)cc2)n1 ?
Cardio protect: -15.6; PfG6PD inh: 13.4; PfM18AAP inh: -3.4; PHOSPHO1 block: 1.0; ALR inh: -0.5

How did COc1ccc(NC2CCCN(C(=O)c3c(C)noc3C)C2)cc1 (stereo not given) do in these assays?
Cardio protect: -0.7; PfG6PD inh: 1.2; PfM18AAP inh: 7.2; PHOSPHO1 block: 52.7; ALR inh: 98.8*

How did Cc1cc(C)c2oc(=O)cc(CN3CCOCC3)c2c1 do in these assays?
Cardio protect: 1.6; PfG6PD inh: -3.3; PfM18AAP inh: -1.6; PHOSPHO1 block: 7.4; ALR inh: 1.1

How did Nc1cc(N)nc(SCC(=O)Nc2ccccc2)n1 do in these assays?
Cardio protect: 7.9; PfG6PD inh: -20.6; PfM18AAP inh: 0.1; PHOSPHO1 block: 10.2; ALR inh: -7.8

What do the screens show for `O=C(NCC(=O)N1CCN(c2ccccc2)CC1)c1cccs1`?
Cardio protect: 1.9; PfG6PD inh: -14.8; PfM18AAP inh: -5.7; ALR inh: 96.1*

How did COc1ccc(OCc2nnc3n2N=C(c2ccc(Br)cc2)CS3)cc1 do in these assays?
Cardio protect: -12.3; PfG6PD inh: 18.1; PfM18AAP inh: 0.2; PHOSPHO1 block: 17.3; ALR inh: -6.4

Results for Cc1ccccc1Nc1nnc(SCC(=O)NCc2ccco2)s1 ?
Cardio protect: -2.5; PfG6PD inh: 2.7; PfM18AAP inh: -0.2; PHOSPHO1 block: 86.6*; ALR inh: 1.5

What do the screens show for `CC(=O)c1ccc(N2CCN(C(=S)Nc3ccccc3)CC2)cc1`?
Cardio protect: 0.6; PfG6PD inh: 10.3; PfM18AAP inh: 2.7; PHOSPHO1 block: -10.0; ALR inh: 1.7

What do the screens show for `CCN(CC)c1ccc(C=Nc2ccc(N(C)C)cc2)c(O)c1`?
Cardio protect: -24.1; PfG6PD inh: 36.5; PfM18AAP inh: 18.5; PHOSPHO1 block: 37.6; ALR inh: 98.1*

Results for COCc1cccc(-c2csc(C(C)(NC(C)=O)c3ccc(OC)cc3)n2)c1 (stereo not given) ?
Cardio protect: 2.9

How did Cc1ccc(NC(=O)CSCc2ccc(F)cc2)cc1 do in these assays?
Cardio protect: -2.7; PfG6PD inh: 5.4; PfM18AAP inh: 5.5; PHOSPHO1 block: -0.3; ALR inh: 92.6*

What do the screens show for `O=[N+]([O-])c1ccc(CSc2ncnc3ccccc23)cc1`?
Cardio protect: -2.9; PfG6PD inh: 8.1; PfM18AAP inh: -0.1; PHOSPHO1 block: -11.8; ALR inh: 98.6*

How did O=C(CSc1ccccc1)N1CCCC(Nc2ccccc2)C1 (stereo not given) do in these assays?
Cardio protect: -3.6; PfG6PD inh: 18.1; PfM18AAP inh: 10.4; PHOSPHO1 block: 34.1; ALR inh: 66.2

Results for COc1ccccc1NC(=O)C(Sc1ccccc1)c1ccccc1 (stereo not given) ?
Cardio protect: -4.8; PfG6PD inh: 3.9; PfM18AAP inh: -3.9; PHOSPHO1 block: 11.9; ALR inh: 84.2*

How did Cc1ccc(-c2cc(C(=O)N3CCN(c4ncccn4)CC3)c3ccccc3n2)cc1 do in these assays?
Cardio protect: -34.3; PfG6PD inh: 17.8; PfM18AAP inh: -0.5; PHOSPHO1 block: 69.4*; ALR inh: -11.7

Results for CC1=NOC(=O)/C1=C\c1ccc(-c2ccc(Br)cc2C(=O)O)o1 ?
Cardio protect: 3.8; PfG6PD inh: 5.0; PfM18AAP inh: 2.7; PHOSPHO1 block: -67.3; ALR inh: 88.5*

How did O=C(CSc1ncnc2ccccc12)c1ccco1 do in these assays?
Cardio protect: -7.5; PfG6PD inh: 33.9; PfM18AAP inh: 7.4; PHOSPHO1 block: -89.9; ALR inh: 99.2*

Results for O=C(NNc1ncc(C(F)(F)F)cc1Cl)c1c(Cl)cccc1Cl ?
Cardio protect: 8.1; PfG6PD inh: 3.0; PfM18AAP inh: 9.4; PHOSPHO1 block: 15.9

How did c1ccc(-c2nc(CSc3nnc(-c4cccs4)o3)cs2)cc1 do in these assays?
Cardio protect: -11.5; PfG6PD inh: 8.4; PfM18AAP inh: 2.6; ALR inh: 98.0*

How did O=C(Nc1nnc([C@@H]2C[C@H](O)[C@@H](CO)O2)s1)c1cccc(Cl)c1 do in these assays?
Cardio protect: 5.3

Results for CC(=O)N1CCN(S(=O)(=O)c2cccc(C(=O)OCC(=O)NCc3ccccc3Cl)c2)CC1 ?
Cardio protect: -0.3; PfG6PD inh: -13.2

Results for CC1CCCC/C1=N\NC(=S)Nc1cccnc1 (stereo not given) ?
Cardio protect: 6.0; PfG6PD inh: 8.0; PfM18AAP inh: 18.4; PHOSPHO1 block: -74.1; ALR inh: 97.7*

What do the screens show for `Cc1ccc(NCc2ccc(O)c3ncccc23)cc1C`?
Cardio protect: 62.6*; PfG6PD inh: 32.7; PfM18AAP inh: -4.5; PHOSPHO1 block: 28.3; ALR inh: -29.1

What do the screens show for `CC(Nc1ccc(Br)cc1)C(=O)NC(=O)NC1CCCCC1` (stereo not given)?
Cardio protect: -12.7; PfG6PD inh: 9.9
